From PubChem BioAssay (NCATS) come the findings set out here.

One assay concerns CRL-7250. As to the kind of experiment: Cytotoxic Profiling of Annotated Libraries Using Quantitative High-Throughput Screening (AID 1296008). Further: potency means the concentration at half of the fitted maximal effect. On max response: on the % scale 0 is the no-effect control and ±100 the full control effect. Conditions: Five cell lines viability, CellTiter-Glo ATP luminescence, 48-72 h; max response: active compounds read low. The essentials:
(§1)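 Compounds were pin-transferred onto cells and incubated 48 or 72 hr at 37 degree Celsius, 95% humidity. CellTiter-Glo was added, plates sat 10 min at room temperature, then ATP-coupled luminescence was imaged as the viability read-out.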

The test system of a further assay is HEK293. The description is as above. The conditions noted are these: Five cell lines viability, CellTiter-Glo ATP luminescence, 48-72 h; max response: active compounds read low. The method in brief:
as §1

The test system of a further assay is HaCat. The assay is described as above. The conditions noted are these: Five cell lines viability, CellTiter-Glo ATP luminescence, 48-72 h; max response: active compounds read low. The essentials:
as §1

A further assay concerns KB-3-1. The description is as above. Conditions: Five cell lines viability, CellTiter-Glo ATP luminescence, 48-72 h; max response: active compounds read low. The essentials:
as §1

The next assay has as its system PC49. As to the kind of experiment: qHTS profiling for inhibitors of Plasmodium falciparum proliferation (AID 504749).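 Further: 0% = DMSO vehicle and full inhibition = artemisinin control.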 Conditions: P. falciparum in erythrocytes, SYBR Green DNA, 72 h; series mostly up to 28.7 µM. The method in brief: (§2)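 Fluorescence of SYBR Green-bound parasite DNA, read at 485/535 nm, served as the growth measure. Infected erythrocytes were cultured with compound 72 h; artemisinin (0.29 uM) and DMSO wells defined the normalization range.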

The test system of the next assay is SC27B. The assay is described as above. Conditions: P. falciparum in erythrocytes, SYBR Green DNA, 72 h; series mostly up to 28.7 µM. The method in brief:
as §2

The test system of another assay is TAB109. Described as above. The conditions noted are these: P. falciparum in erythrocytes, SYBR Green DNA, 72 h; series mostly up to 28.7 µM. The essentials: as §2
Another assay concerns TAB113. Described as above. The conditions noted are these: P. falciparum in erythrocytes, SYBR Green DNA, 72 h; series mostly up to 28.7 µM. The essentials: as §2
Another assay relates to TAB165. The description is as above. The conditions noted are these: P. falciparum in erythrocytes, SYBR Green DNA, 72 h; series mostly up to 28.7 µM. The essentials:
as §2

A further assay concerns W2. Described as above. Conditions: P. falciparum in erythrocytes, SYBR Green DNA, 72 h; series mostly up to 28.7 µM. The method in brief: as §2

Where “and” joins values, the source holds several entries; their conditions need not be identical. Identical values can stand only once. Results filed as inconclusive are left out. More than one record can exist for a structure, and the calls need not agree. A number with no mark means an inactive call. Calls of active or inactive are those of the source. The call rests on the fitted dose curve; in most records, active means well fitted inhibition curve with a large enough effect; inconclusive means small, poorly fitted or top-dose-only effect; inactive means flat fitted curve, though single readings scatter.
Further: nearly all actives have a fitted effect of over 60% in size.

Turning to `Cc1ccc(/C=N/NC(=O)c2ccccc2Oc2ccccc2)o1`, the max response in the assay on CRL-7250 was -0.512%; in the assay on HaCat it was -2.81%. Also, the Potency in the assay on HEK293 is 20.9 µM (active).
In the case of `CS(=O)c1ccc(-c2nc(-c3ccc(F)cc3)c(-c3ccncc3)[nH]2)cc1` (stereo not given), the Potency with CRL-7250 is 19.1 µM (active); in the assay on HEK293, 8.55 µM (active). The outcome in the assay with CRL-7250, with HEK293 and in the assay on KB-3-1 was inactive. Also, in the assay with HaCat, the max response was 2.48%.
Take `Cc1c(NC(=O)c2ccc(C(C)(C)C)cc2)cccc1-c1cn(C)c(=O)c(Nc2ccc(C(=O)N3CCOCC3)cc2)n1`: the max response with CRL-7250 was 2.1%; with HaCat it was -8.79%; in the assay with KB-3-1, 3.17% and -18.9%. Moreover, the compound was called inactive in the assay on CRL-7250. For the same compound, the Potency in the assay on HEK293 is 11.8 µM (active).
As for `NC(CO)(CO)CCc1ccc(Sc2cccc(OCc3ccccc3)c2)cc1Cl`, the max response in the assay with CRL-7250 was -10.2%. Moreover, the Potency was 10.5 µM (active) in the assay on HEK293 and 26.4 µM (active) in the assay on HaCat.
Take `O=C(NC1CCOCC1)c1ccc(-c2cc(-c3cn[nH]c3-c3ccccn3)ccn2)cc1`: the max response with CRL-7250 was -5.17%; with HEK293, -15.5%; with HaCat, 2.12%; in the assay with KB-3-1, -6.4% and 1.2%. In addition, the outcome in the assay with CRL-7250 and in the assay with HaCat was inactive.
In the case of `COc1cc2ncnc(-n3nc(-c4ccccn4)nc3N)c2cc1OC`, the values for the Potency with CRL-7250 and with HaCat were 3.55 µM (active) and 3.17 µM (active), respectively. Further, the max response in the assay on CRL-7250 was -12.8%. Moreover, the compound was called inactive in the assay with HEK293, in the assay on HaCat and with KB-3-1.
As for `NS(=O)(=O)c1cccc2c1C(=O)c1cccc(O)c1C2=O`, the Potency with CRL-7250 was 0.526 µM (active); in the assay on HEK293 it was 16.6 µM (active).
For `O=c1cc(-c2ccccc2)oc2cc(O)cc(O)c12`, in the assay with CRL-7250, the max response is -20.5%. Moreover, in the assay on HEK293, the Potency was 8.33 µM (active).
For the compound `Clc1ccc(Cn2c(CN3CCCC3)nc3ccccc32)cc1`, the compound was classed as inactive in the assay on PC49, with TAB109, in the assay on CRL-7250 and with HaCat. The Potency entry with SC27B, with TAB113 and in the assay with TAB165 was “inactive” in each case. For the same compound, the max response in the assay with CRL-7250 is -0.466%; in the assay on HEK293, -18%; in the assay with HaCat, -16.9%; in the assay on KB-3-1, 4.33% and 5.03%.
As to `O=C(O)c1cc(-c2ccccc2)nc2ccccc12`, the result in the assay on PC49, in the assay on TAB109, with HEK293 and with HaCat was inactive. In addition, the Potency result in the assay with SC27B, with TAB113, in the assay on TAB165 and with W2 was “inactive” in each case. For the same compound, the max response in the assay on CRL-7250 is -0.325% and 3.3% and 1.79%; in the assay on HEK293, -6.89%; with HaCat, -15.6%; with KB-3-1, -3.95% and -19% and 4.62%.
Turning to `COc1ccc2c(Oc3ccc(NC(=O)c4c(C)n(CC(C)(C)O)n(-c5ccccc5)c4=O)nc3)ccnc2c1`, the Potency was 18.4 µM (active) with CRL-7250 and 11.6 µM (active) in the assay on HaCat. In addition, the max response was -5.8% in the assay with CRL-7250, 3.25% in the assay with HEK293, -3.13% with HaCat and 3.31% with KB-3-1.
Turning to `COc1ccc2cc(-c3nc(-c4ccc(S(C)=O)cc4)[nH]c3-c3ccncc3)ccc2c1` (stereo not given), the max response was -4.22% in the assay on CRL-7250, -7.74% in the assay with HaCat and 4.38% with KB-3-1. Moreover, the result in the assay with CRL-7250 and in the assay with HaCat was inactive.
Consider `CC(=O)CCCCn1c(=O)c2c(ncn2C)n(C)c1=O`, for which the compound was called inactive in the assay with PC49, with TAB109, in the assay with HEK293, in the assay on HaCat and in the assay with KB-3-1. Moreover, the Potency entry in the assay on SC27B, with TAB113, in the assay with TAB165 and in the assay with W2 was “inactive” throughout. Moreover, the max response is -2.71% and -0.425% with CRL-7250; -3.31% in the assay with HEK293; -9.06% in the assay on HaCat; -13.9% in the assay on KB-3-1.
Regarding `CC(C)(C)NC(=O)Nc1cccc(Nc2ncc(F)c(NC(C)(C)CO)n2)c1`, the max response with CRL-7250 is -1.2% and -11%. Further, the Potency is 11.8 µM (active) in the assay on HEK293; 10.5 µM (active) and 16.4 µM (active) in the assay with HaCat; 18.7 µM (active) and 20.6 µM (active) in the assay on KB-3-1.
`COC(=O)[C@@H]1[C@H]2C[C@H]3c4[nH]c5ccccc5c4CCN3C[C@@H]2CC[C@@H]1O`: the compound was classed as inactive with CRL-7250 and in the assay on HaCat. For the same compound, the max response is -10.9% and -9.65% in the assay with HEK293; 0.769% in the assay on HaCat; -4.37% and 9.99% in the assay with KB-3-1.
Regarding `CCN(CC)CCNC(=O)c1ccc(N)cc1`, the outcome with PC49, with TAB109, in the assay on CRL-7250, with HEK293 and in the assay with KB-3-1 was inactive. The Potency result in the assay with SC27B, in the assay with TAB113, in the assay on TAB165 and with W2 was “inactive” throughout. Further, the max response was 0.0096% in the assay with HaCat and -16.7% in the assay with KB-3-1. Besides, the outcome with HaCat is “inactive; activator”.
`CC(=O)N(C)C1(c2ccccc2)CCN(CCC[C@]2(c3ccc(Cl)c(Cl)c3)CCCN(C(=O)c3ccccc3)C2)CC1`: in the assay on CRL-7250, the max response is -7.82%. The Potency in the assay on HEK293 is 662 nM (active) and 18.4 µM (active); in the assay with HaCat, 2.35 µM (active) and 20.6 µM (active); in the assay with KB-3-1 it was 372 nM (active).
